PNC inhibitor: blocks assembly of the perinucleolar compartment. PC3M PTB-GFP, PNC prevalence imaging, 16 h; stronger effect = lower value. activity change (PNC), negative = inhibition, % at 10 µM. 140,000 tested, 3.1% active;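 active = readout at or below -70, meaning at least 70% loss of cells showing the perinucleolar compartment, a nuclear body marking cancer cells; inconclusive = readout between -30 and a set limit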
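Read-out is percentage of cells bearing a perinucleolar compartment, from automated 20x imaging of fixed, Hoechst-stained PC3M PTB-GFP cells. Cells were seeded 4 h, then exposed 16 h to compound (23 nl of library stock) in duplicate plates.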
HPGD block: HPGD (human) dehydrogenase inhibition; purified HPGD, NADH fluorescence kinetic, PGE2 substrate; Potency, µM, actives largely listed as inhibitors; 150,000 tested, 4.3% active; AID 894; active = well fitted inhibition curve with a large enough effect, not every such curve was filed as active; inconclusive = small, poorly fitted or top-dose-only effect, or another doubt; inactive = no such curve, though single readings can be large or run the other way
Target sequence (P15428 whole entry, looked up): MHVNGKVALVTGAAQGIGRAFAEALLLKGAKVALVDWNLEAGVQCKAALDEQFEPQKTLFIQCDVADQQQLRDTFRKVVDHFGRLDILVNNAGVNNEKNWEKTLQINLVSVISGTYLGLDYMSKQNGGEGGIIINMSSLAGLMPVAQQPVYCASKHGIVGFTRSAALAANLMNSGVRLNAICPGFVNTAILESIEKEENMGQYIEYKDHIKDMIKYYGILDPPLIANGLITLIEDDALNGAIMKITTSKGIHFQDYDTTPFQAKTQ
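NADH formation kinetics: reaction with 30 uM PGE2 and 1 mM NAD+ (final), 20 nM enzyme, Tris-HCl pH 8 with Tween 20, after 15 min compound preincubation at room temperature. Fluorescence change, last versus first of five reads.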
GLA spleen mod: alpha-galactosidase A (human) modulation | AID 2107 | P06280 | human spleen homogenate, 4MU-alpha-Gal fluorescence, 40 min | 240,000 tested, 0.008% active | Potency, µM (titrated, usually from 80 µM), hits mostly inhibitors
Target sequence (P06280 32-429 limits assumed): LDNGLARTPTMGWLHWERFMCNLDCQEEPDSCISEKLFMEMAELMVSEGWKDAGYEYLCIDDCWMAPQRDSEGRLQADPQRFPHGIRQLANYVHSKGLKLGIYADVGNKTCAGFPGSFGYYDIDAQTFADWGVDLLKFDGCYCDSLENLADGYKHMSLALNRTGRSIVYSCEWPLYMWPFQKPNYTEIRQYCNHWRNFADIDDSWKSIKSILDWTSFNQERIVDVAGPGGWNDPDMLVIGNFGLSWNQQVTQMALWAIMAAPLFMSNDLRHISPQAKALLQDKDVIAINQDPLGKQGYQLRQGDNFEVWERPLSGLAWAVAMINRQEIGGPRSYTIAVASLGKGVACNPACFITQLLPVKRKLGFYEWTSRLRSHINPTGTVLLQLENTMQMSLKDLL
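Spleen homogenate 1 ug + cpd (titration) + 4-MU-alpha-D-galactopyranoside 1 mM; 37C 40 min; 50 mM citrate/phosphate pH 5.0, 0.01% Tween-20; stop pH 10; fluorescence 365/440; AC50 via Hill.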
GLA inh pH 4.5: blocks human alpha-galactosidase A at pH 4.5; P06280; purified enzyme, 4-MU-alpha-Gal fluorescence, pH 4.5; activity change, negative = inhibition, % at 105 µM; 230,000 tested, under 10 active; AID 1467
ALDH1A1 inh: blocks purified human ALDH1A1 activity. P00352. Purified ALDH1A1, NADH fluorescence, propionaldehyde substrate. Potency, µM (series often up to 75.3 µM), most hits filed as inhibitors. 220,000 tested, 7.3% active; active = well fitted inhibition curve with a large enough effect, not every such curve was filed as active; inconclusive = small, poorly fitted or top-dose-only effect, or another doubt; inactive = no such curve, though single readings can be large or run the other way
ALOX12 inhib: blocks human 12-lipoxygenase activity; P18054; purified 12-hLO, xylenol orange hydroperoxide absorbance; Potency, µM (titrated, usually from 57.1 µM), usual class: inhibitors; 150,000 tested, 0.12% active; also: nearly all actives have a fitted effect of over 55% in size
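Hydroperoxide formation by human 12-lipoxygenase from 40 uM arachidonic acid was followed colorimetrically via ferric-xylenol orange complex, using the 573/405 nm absorbance ratio. Enzyme concentration was 150 nM, with 30 min reaction at room temperature.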
A number is an active result; i = inactive; ? = inconclusive; nt = no result shown; [ ] = dose if it differs, or a comment. Shown are actives, neighbours in structure and some others; about 10% of the full set was active somewhere. Unless noted, calls follow the shape of the dose curve; as a rule, active = well fitted curve in the direction sought with a large enough effect; inconclusive = small, poorly fitted or top-dose-only effect, or another doubt; inactive = no such curve, though single readings can be large; an effect the other way counts as inactive or inconclusive.

SMILES	PNC inhibitor	HPGD block	GLA spleen mod	GLA inh pH 4.5	ALDH1A1 inh	ALOX12 inhib
CC(=O)c1ccc(N2CCN(c3ccc(S(=O)(=O)NCCCN(C)C)cc3[N+](=O)[O-])CC2)cc1	nt	nt	i	i	19µM	nt
C=CCn1c(N2CCCC2)nc2c1c(=O)[nH]c(=O)n2C	i	i	i	i	i	i
O=S(=O)(c1ccccc1)N1CCC2(CCCN(Cc3ccccc3)C2)CC1	nt	i	i	nt	i	i
CN(C)CCC#CC(O)(c1ccccc1)c1ccccc1	i	i	i	i	25.1µM	i
COc1ccc(N2CCc3c(C)nc4c(OC)cc(OC)cc4c32)cc1	nt	nt	i	i	i	nt
c1ccc2c(c1)CC1(CCCCC1)n1nnnc1-2	?	i	i	i	12.6µM	i
CCOC(=O)c1c(-c2ccncc2)csc1N	?	?	i	i	?	i
NC(=O)c1cc[n+](CC2=C(C(=O)O)N3C(=O)C(NC(=O)C(c4ccccc4)S(=O)(=O)[O-])C3SC2)cc1 (stereo not drawn)	nt	31.6µM	i	i	?	i
CC(C)CNCC(=O)N1c2ccccc2Sc2ccccc21	i	i	i	i	?	i
CC(C)C(=O)NC(c1ccco1)c1ccc2cccnc2c1O (stereo not drawn)	i	i	i	i	i	10µM
Cc1ccc(-c2nnn(CC(=O)N(Cc3ccco3)C(C(=O)NC3CCCC3)c3cccs3)n2)o1 (stereo not drawn)	-100.0	i	i	i	i	i
O=C(COC(=O)c1ccccc1NC(=O)c1ccccc1)c1cccc([N+](=O)[O-])c1	i	i	i	i	i	i
COc1ccc(Oc2ncc3nc(-c4ccc(F)cc4)c(=O)n(C[C@H]4CCCO4)c3n2)cc1	nt	nt	i	nt	i	nt
Cc1ccc(C(=O)NCC(=O)OCC(=O)/C=C2\N(C)c3ccccc3C2(C)C)cc1C	?	i	i	i	?	i
O=C(N/N=C/c1ccncc1)c1cccc(N/N=C/c2ccncc2)c1	nt	nt	i	i	i	nt
O=C(CN1CCN(c2ncc(C(F)(F)F)cc2Cl)CC1)N1CCN(c2ncc(C(F)(F)F)cc2Cl)CC1	i	i	i	i	3.98µM	i
CCOC(=O)N1CCN(CCC(=O)c2ccc(OC)cc2)CC1	nt	nt	i	i	0.708µM	nt
Cc1cc(C)cc(NS(=O)(=O)c2ccc(NC(=S)NC(=O)c3ccc(Br)o3)cc2)c1	?	i	i	i	14µM	?
NS(=O)(=O)c1ccc(NC(=S)NC(=O)c2ccc(Br)o2)cc1	nt	nt	i	i	?	nt
COc1ccc(NC(=O)N(C2CCCCC2)C(C)c2cccnc2)c(OC)c1 (stereo not drawn)	-84.9	i	i	i	i	i
CC(C)c1ccc(NC(=O)c2csnn2)cc1	i	?	i	i	17.8µM	i
O=C(/C=C/c1ccco1)Nc1ccc(C(=O)N2CCOCC2)cc1	i	18µM	i	i	?	i
CCc1ccc(NC(=S)NC2CCN(Cc3ccccc3)CC2)cc1	i	i	i	i	20µM	i
COc1ccc(-c2nc3cc(NC(=S)NC(=O)Cc4ccccc4)ccc3o2)cc1	i	i	i	i	11.2µM	i
O=C1C(Nc2cccc(O)c2)=C(N2CCCCC2)C(=O)c2ccccc21	i	i	i	i	?	i
SMILES	PNC inhibitor	HPGD block	GLA spleen mod	GLA inh pH 4.5	ALDH1A1 inh	ALOX12 inhib
NCCCCCCC(O)(P(=O)(O)O)P(=O)(O)O	nt	nt	i	nt	nt	nt
O=C(Cc1ccccc1)NCC(=O)OCC(=O)c1ccc(Cl)c([N+](=O)[O-])c1	?	i	i	i	?	i
Cc1cccc(C)c1-n1c(C)cc(/C=N/NC(=O)CSc2ncccn2)c1C	i	i	i	i	10µM	i
CCc1ccc(N2C(=O)c3sc4nnc(C)c(=O)n4c3C2=O)cc1	i	i	i	i	5µM	i
Cc1cnc(CNc2ncnc3ccc(-c4ccccc4C(F)(F)F)cc23)cn1	nt	nt	i	nt	i	nt
O=C(O)c1cccc(Cn2c(Cl)c(/C=N/NC(=O)c3ccccc3O)sc2=O)c1	nt	nt	i	i	i	nt
COc1ccc(NC(=O)c2ccco2)cc1S(=O)(=O)N1CCOCC1	nt	nt	i	i	i	nt
CC(C)(C)c1cc(C(=S)N2CCN(CCO)CC2)cc(C(C)(C)C)c1O	?	25µM	i	i	18µM	?
Cc1cccc(NC(=S)N2CCC(N(C)CC3CCCO3)CC2)c1 (stereo not drawn)	nt	nt	i	i	i	nt
CNC(=S)Nc1ccc(OCc2ccccc2)cc1	nt	nt	i	i	32µM	nt
Nc1c(-c2cccc([N+](=O)[O-])c2)nc2ccccn12	i	i	i	i	7.5µM	i
Cc1ccc(NC2c3ccccc3C(=O)N2CCN2CCOCC2)cc1 (stereo not drawn)	?	i	i	i	1µM	i
CCCCOC(=O)C1=C(C)Nc2nnnn2C1c1ccc(OC)c(OC)c1OC (stereo not drawn)	i	i	i	i	i	i
CCC(=O)NNC(=O)CCC(=O)Nc1cccc(Cl)c1C	nt	nt	i	i	i	nt
Cc1noc(C)c1COc1ccc(C(=O)OCC(=O)Nc2c(C)n(C)n(-c3ccccc3)c2=O)cc1	nt	nt	i	i	i	nt
Cn1c(=O)c2c(nc(NCc3ccc4c(c3)OCO4)n2Cc2ccccc2)n(C)c1=O	i	i	i	i	?	i
CCCNc1nc(C)nc2c1cnn2CCc1ccccc1	i	i	i	i	18µM	i
CC(C)CNC(=S)NNC(=O)c1csc2c1CCCC2	i	i	i	i	i	i
O=Cc1cnc(N2CCCCC2)s1	nt	nt	i	i	3.5µM	nt
O=c1[nH]c(=O)n([C@@H]2C[C@H](O)[C@H](CO)O2)cc1I	nt	i	i	i	i	i
CC(=O)C(Sc1nn(C)c(=S)s1)C(=O)Nc1ccccc1 (stereo not drawn)	i	?	i	i	4.47µM	i
Cc1nc2c(C(=O)O)cnn2c(C)c1Cc1ccccc1F	i	?	i	i	?	i
O=C(O)/C=C/C(=O)Nc1ccc(-c2ccccc2)cc1	nt	nt	i	i	3.2µM	nt
COc1cc(-c2nnc3n(CCc4ccccc4)c(=O)c4ccccc4n23)cc(OC)c1OC	?	i	i	i	0.224µM	i
O=C(CSc1ncnc2sc3c(c12)CCCC3)c1ccco1	?	?	i	i	22µM	i
SMILES	PNC inhibitor	HPGD block	GLA spleen mod	GLA inh pH 4.5	ALDH1A1 inh	ALOX12 inhib
O=C(N/N=C/c1ccc(O)cc1)c1cccc(N/N=C/c2ccc(O)cc2)c1	nt	nt	i	i	22µM	nt
Cn1c(C(=O)NCCc2c[nH]c3ccccc23)cc2sccc21	-81	i	i	i	i	i
C[C@@H]1O[C@@H](n2cc(F)c(=O)[nH]c2=O)[C@H](O)[C@@H]1O	nt	nt	nt	nt	nt	i
COC(=O)[C@@H](NC(=O)N1CCc2nc(-c3ccc(OC)cc3C)c3c(c2C1)CO[C@@H](c1ccccc1)C3)C(C)C	nt	i	i[17.5 µM]	i	?	i[11.4 µM]
CCO[C@H]1OC(C(=O)O)=C[C@@H](C)[C@@H]1CCCO	nt	nt	i	i	i	nt
N/C(=N\OC(=O)Nc1ccccc1)c1ncc([N+](=O)[O-])s1	nt	nt	i	i	nt	nt
O=C(O)c1cccc(-n2cccc2C=C2C(=O)c3ccccc3C2=O)c1	nt	nt	i	i	?	nt
O=C(N=C1c2ccccc2CN1c1ccc(F)c(F)c1)c1cccnc1	nt	nt	i	i	14µM	nt
COc1ccc(-c2nc3ccccc3c(=O)n2CCCN2CCOCC2)cc1	?	i	i	i	i	i
